# Screening data: PubChem, National Center for Advancing Translational Sciences (NCATS)
# The full list was thinned out, with hits kept by preference.
# VACV mCherry inh: qHTS for Stage-Specific Inhibitors of Vaccinia Orthopoxvirus: mCherry Reporter Primary qHTS; Vaccinia virus mCherry reporter infection, fluorescence; Potency, µM (highest dose often 36.5 µM), for inactives: at the top dose activity change, negative = inhibition, actives largely listed as inhibitors; 310,000 tested, 0.63% active; AID 720579, 2013; calls by dose curve; tested in A549 cells; also: potency is read from the fitted curve at half-maximal effect; % is scaled to controls: 0 for no effect and ±100 for the full control effect; nearly all actives have a fitted effect of over 35% in size
# Cycloheximide cs: Cycloheximide Counterscreen for Small Molecule Inhibitors of Shiga Toxin. cell reporter, cycloheximide protein synthesis inhibition counterscreen. max response, %. 300,000 tested, 12% active. AID 2314, 2010; in the data active = max response mostly above about 13%, no sharp cut-off; inactive = mostly below about 14%; also: read at 38.3 µM for the half of the compounds with a filed dose; 0% is about no effect
# VACV Venus inh: qHTS for Stage-Specific Inhibitors of Vaccinia Orthopoxvirus: Venus Reporter Primary qHTS. 330,000 tested, 0.46% active. Vaccinia virus Venus reporter expression, fluorescence. Potency, µM (highest dose often 36.5 µM), without a hit: top-dose activity change, negative = inhibition, most hits filed as inhibitors. AID 720580, 2013; calls by dose curve; tested in A549 cells; also: potency is read from the fitted curve at half-maximal effect; % is scaled to controls: 0 for no effect and ±100 for the full control effect; nearly all actives have a fitted effect of over 30% in size
# LASV entry inh: qHTS for Inhibitors of binding or entry into cells for Lassa Virus; Lassa virus pseudotype entry inhibition, cell reporter; Potency, µM (series often up to 37.9 µM), for inactives: at the top dose activity change, negative = inhibition, hits mostly inhibitors; 300,000 tested, 1.2% active; AID 540256, 2011; calls by dose curve; tested in HEK293 cells; also: potency is read from the fitted curve at half-maximal effect; % is scaled to controls: 0 for no effect and ±100 for the full control effect; nearly all actives have a fitted effect of over 50% in size
# Marburg entry inh: qHTS for inhibitors of binding or entry into cells for Marburg Virus; Potency, µM (series often up to 37.8 µM), for the others: at the highest dose activity change, negative = inhibition, hits mostly inhibitors; Marburg virus pseudotyped entry inhibition, cell reporter; 300,000 tested, 1.8% active; calls by dose curve; tested in HEK293 cells; also: potency is read from the fitted curve at half-maximal effect; % is scaled to controls: 0 for no effect and ±100 for the full control effect
# Shiga toxin inh: A qHTS for Small Molecule Inhibitors of Shiga Toxin; Vero cells, Shiga toxin protein synthesis inhibition reporter; inhibition, % at 38.7 µM; 290,000 tested, 9.2% active; in the data active = inhibition mostly above about 28%, no sharp cut-off; inactive = mostly below about 43%; also: 0% is about no effect
# Active calls of the source: *; i = inactive; ? = inconclusive; . = not tested or not shown; + = active, no number; ! = not active in a repeat; [ ] = dose if it differs, or a comment.
SMILES,VACV mCherry inh,Cycloheximide cs,VACV Venus inh,LASV entry inh,Marburg entry inh,Shiga toxin inh
Cc1ccc(NC(=O)CCNC(=O)c2ccc([N+](=O)[O-])cc2)cc1S(=O)(=O)N(C)C,-8%,4,-19%,?,10µM*,29
CCOC(=O)c1c(C)[nH]c(CCC(=O)NC(C)c2ccccc2)c1C (stereo unspecified),-4%,.,-2%,-12%[46.1 µM],.,.
Cc1cc(N2CCOCC2)nc2cc(O)ccc12,i,37*,-8%,.,.,54*
NS(=O)(=O)c1ccc(CNC(=O)/C=C/c2c(F)cccc2Cl)cc1,.,-4,.,-3%,8%,12
COC(=O)c1ccc(NC(=O)c2ccccc2CC[N+](=O)[O-])cc1,-3%,12,-9%,-4%,3%[46.1 µM],61
COc1ccc(CCNC(=O)c2n[nH]c3ccccc23)cc1,i,47*,-11%,?,?,45*
COC(=O)Cn1nnc(N2CCOCC2)n1,-3%,40*,-10%,-3%,9%[46.1 µM],-9
CN(C)c1ccncc1C(=O)Nc1ccc(F)cc1F,-11%,0,-8%,13%[46.1 µM],-6%[46.1 µM],2
COc1cccc(Nc2ccc(Nc3cccc(OC)c3)nn2)c1,?,-3,-27%,-14%,0%,-4
NC(=O)C1CCN(C(=O)CNC(=O)c2ccccc2)CC1,-8%,11,-4%,19%,?,35
COc1cc(O)c(C(CCN2CCCC(C)C2)c2ccc3c(c2)OCO3)c(OC)c1 (stereo unspecified),?,-9,-3%,.,.,-5
CC(CC(=O)NCCc1ccc(F)cc1)c1ccccc1 (stereo unspecified),.,25*,.,.,.,57
Cc1ccc(C(=O)Nc2cccc(C(=O)NCc3ccccc3)c2)o1,.,-2,.,?,-18%,21
O=C(c1cc(-c2ccco2)on1)N1CCc2ccccc2C1,.,9,.,1%,12%,36
Cc1noc(C)c1COc1ccccc1C(=O)NNC(=O)c1ccccc1,-10%,.,-14%,-5%,0%,.
COc1cc(/C=N/Nc2nc(Nc3ccccc3)nc(N3CCCCC3)n2)ccc1OCC(=O)O,-9%,8,-3%,-1%[46.1 µM],14%[46.1 µM],9
CCCCCCCCN1[C@@H](CC(C)=O)c2ccc(/C=C/C(C)=O)cc2S1(=O)=O,-16%,.,-5%,.,.,.
COC(=O)N[C@@H](c1cccc(F)c1)[C@]1(C(=O)OC)CCCC1=O,.,.,.,.,3%[14.2 µM],.
CC(=O)c1cccc(NC(=O)Cc2ccc(NC(=O)N3CCCCc4ccccc43)cc2)c1,-16%,.,-6%,19%[46.1 µM],.,.
CCOc1ccc(NC(=O)C(CC)n2nc(C)c3c(C)n(-c4ccccc4)nc3c2=O)cc1 (stereo unspecified),?,-9,-17%,-2%[46.1 µM],-18%[46.1 µM],-5
N#CC1=C2C=CC=CN2CC1=O,-7%,30*,7%,9%,13%,111*
CCn1c(SCc2ccc(F)cc2Cl)nc(=O)c2c(C(=O)OC)cc(C3CC3)nc21,i,.,-6%,?,.,.
Cc1ccccc1OCCN1C(=O)c2ccccc2C1=O,i,47*,-8%,3%,0%,154*
Oc1ccc(C=Nc2ccccc2-c2nc3ccccc3[nH]2)c(O)c1,i,13*,-18%,?,-13%,51
Cc1[nH]nc(Nc2ccccc2)c1[N+](=O)[O-],.,31*,.,?,13%,53
SMILES,VACV mCherry inh,Cycloheximide cs,VACV Venus inh,LASV entry inh,Marburg entry inh,Shiga toxin inh
CCS(=O)(=O)c1ccc(O)c(NC(=O)/C=C/c2ccccc2)c1,-3%,28*,-4%,4%,?,73*
COc1ccccc1CCC(=O)Nc1nccs1,-2%,14*,-17%,24%,29%,32
Cc1cccn2cc(-c3ccc(F)cc3)cc12,i,-2,0%,?,-10%,17
Cc1ccc(N(C(=O)CCl)C(C(=O)NC2CCCCC2)c2cccnc2)cc1C (stereo unspecified),?,2,7.1µM*,7.9µM*,?,-1
Cc1ccc(-c2[nH]ncc2/C=N/n2c(C)nc3ccccc3c2=O)cc1,i,5,-10%,-12%,0%[14.2 µM],16
Cc1cccc(C(=O)NCc2nc(-c3ccccc3NC(=O)C3CCCO3)oc2C)c1 (stereo unspecified),-9%,.,5%,.,.,.
Cc1ccsc1/C=N/Nc1ccc(F)cc1F,?,44*,7%,17%[46.1 µM],?,91*
CC(C)Cc1nnc(NC(=O)c2ccncc2)s1,-12%,4,-23%,8%,16%,6
O/C(=C\c1nc2ccccc2[nH]1)c1cccs1,i,28*,-3%,?,-19%[46.1 µM],87*
CC(C)c1nnc(NC(=O)CCS(=O)(=O)c2ccccc2)s1,?,9,-24%,0%,-9%[46.1 µM],44*
O=C(CS(=O)(=O)c1ccc2ccccc2c1)N1CCCCCC1,i,44*,-8%,1%,1%[46.1 µM],51*
Cc1ccc(C(=O)O/N=C(\N)c2ccccn2)c(C)c1,-15%,-7,-22%,0.79µM*,0.63µM*,-22
CNS(=O)(=O)c1cn(CC(=O)Nc2ccc(C)c(N(C)C)c2)cc1S(=O)(=O)NC,-11%,.,-11%,6%[46.1 µM],.,.
COc1cccc(-n2ccnc2SCC(=O)Nc2ccccc2)c1,-23%,8,-17%,-6%,15%,-1
NC(=O)c1ccc(NC(=O)Nc2ccc3c(c2)OCO3)cc1,.,34*,.,.,.,47*
O=C(O)c1cccc(Nc2ccnc(Nc3cccc(C(=O)O)c3)n2)c1,i,29*,-16%,?,?,79*
Cn1ccnc1SCCNC(=O)CCc1nnc(CCc2ccccc2)o1,-4%,8,-7%,16%[46.1 µM],?,28
CCOCCCNC(=O)C(c1ccccc1)N(Cc1cccs1)C(=O)c1ccc(NC(C)=O)cc1 (stereo unspecified),-3%,.,9%,-4%[46.1 µM],?,.
CCNC(=O)c1cc(NC(=O)COC)cc2nc(-c3ccncc3)n(C)c12,-13%,.,-9%,.,.,.
Cc1cc(=O)oc2cc3c(cc12)CCCN3,.,19*,.,.,3%,27
CCc1nc(SCC(=O)N2c3ccccc3CC2C)c2c(C)c(C)sc2n1 (stereo unspecified),?,-1,33%,1.5µM*,0.92µM*,20
C=CCn1c(C)nnc1SCC(=O)c1[nH]c(C)c(C(C)=O)c1C,i,-4,-7%,-4%,1%,2
Cc1nc(C)c(C(=O)Nc2cccc(F)c2)s1,i,19*,-7%,0%[46.1 µM],8%[46.1 µM],35*
O=C(/C=C\c1ccc(O)cc1)c1ccc(O)cc1O,.,.,.,.,10µM*,.
COc1ccc2nc(-c3cccc(N)c3)[nH]c2c1,.,18*,-25%,11µM*,10µM*,32
CCOC(=O)c1ccc(-c2ccc(/C=N/NC(=O)CN(c3ccccc3Cl)S(C)(=O)=O)o2)cc1,-8%,14*,-17%,-14%,?,5
